# Reference: a collection of fitness landscapes (doi:10.1126/science.1257360)
# The full ranking holds about 140,000 sequences; the median of “enrichment ratio after two sorts for PhoP signalling” is about 0, and the highest 2% start at about 11. The list comes from a sample in which the highest values are over-represented; it also holds similar and randomly drawn sequences.
# B1: PhoQ; a variant is named by its letters at X, in order, P23837 (parent)
# chain: MKKLLRLFFPLSLRVRFLLATAAVVLVLSLAYGMVALIGYSVSFDKTTFRLLRGESNLFYTLAKWENNKLHVELPENIDKQSPTMTLIYDENGQLLWAQRDVPWLMKMIQPDWLKSNGFHEIEADVNDTSLLLSGDHSIQQQLQEVREDDDDAEMTHSVAVNVYPATSRMPKLTIVVVDTIPVELKSSYMVWSWFIYVLSANLLLVIPLLWVAAWWSLRPIEALAKEVRELEEHNRELLNPATTRELTSLVRNLNRLLKSERERYDKYRTTLTDLTHSLKTPLXXLQXXLRSLRSEKMSVSDAEPVMLEQISRISQQIGYYLHRASMRGGTLLSRELHPVAPLLDNLTSALNKVYQRKGVNISLDISPEISFVGEQNDFVEVMGNVLDNACKYCLEFVEISARQTDEHLYIVVEDDGPGIPLSKREVIFDRGQRVDTLRPGQGVGLAVAREITEQYEGKIVAGESMLGGARMEVIFGRQHSAPKDE
# Variants of: B1
# Experiment: enrichment ratio after two sorts for PhoP signalling (ratio (wild type AVST 3.29)); higher = more functional
# Settings: with PhoP (E. coli)
row,Variant,enrichment ratio
1,KFHC,≤ 0.25
2,RINI,≤ 0.25
3,PWSK,≤ 0.25
4,EKTT,≤ 0.25
5,YVYD,≤ 0.25
6,WNEY,≤ 0.25
7,VGWQ,1.18
8,FPFF,≤ 0.25
9,GAHW,≤ 0.25
10,GIYF,≤ 0.25
11,RKRF,≤ 0.25
12,MQSQ,≤ 0.25
13,TCYL,16.2
14,LSYL,11.2
15,YTDM,≤ 0.25
16,TTDM,22.8
17,KCYL,≤ 0.25
18,ITDM,≤ 0.25
19,NCYL,≤ 0.25
20,LTYL,0.587
21,MCSQ,11.6
22,KCSQ,≤ 0.25
23,LNYL,≤ 0.25
24,YSLM,9.22

row,Variant,enrichment ratio
1,KKFE,≤ 0.25
2,ELTM,≤ 0.25
3,TLNS,6.81
4,EHKW,≤ 0.25
5,HFHT,≤ 0.25
6,QNLL,≤ 0.25
7,NWYY,≤ 0.25
8,IMGQ,≤ 0.25
9,PTPW,≤ 0.25
10,TWNY,≤ 0.25
11,MDHM,≤ 0.25
12,KCHM,≤ 0.25
13,MCHM,16.7
14,YPGL,≤ 0.25
15,SGWV,≤ 0.25
16,SGGF,1.06
17,SGWN,≤ 0.25
18,SGMF,13.3
19,SGHF,≤ 0.25
20,SGMV,14.3
21,SGMW,≤ 0.25
22,SGMN,30.2
23,SGNL,0.304
24,SGCI,10.3

row,Variant,enrichment ratio
1,SGMD,≤ 0.25
2,SGCV,15.2
3,IRYD,≤ 0.25
4,ARIW,≤ 0.25
5,QYQP,≤ 0.25
6,YDYL,≤ 0.25
7,LNRM,≤ 0.25
8,SGMS,6.87
9,SGMI,25
10,SGMG,0.699
11,EIPP,≤ 0.25
12,SPCC,≤ 0.25
13,FCCC,≤ 0.25
14,IPCC,≤ 0.25
15,EECC,≤ 0.25
16,HECC,7.31
17,SECC,38
18,FECC,22.6
19,HPCC,≤ 0.25
20,TECC,30
21,IECC,11.9
22,SLCC,8.22
23,FSCC,1.27
24,KYGK,≤ 0.25

row,Variant,enrichment ratio
1,RDWY,≤ 0.25
2,FLEP,≤ 0.25
3,HSIW,≤ 0.25
4,NECC,≤ 0.25
5,QECC,≤ 0.25
6,MECC,14.4
7,APCG,≤ 0.25
8,HWFW,≤ 0.25
9,QDYL,≤ 0.25
10,KSQC,≤ 0.25
11,THQC,13.1
12,TKQC,12.8
13,VYQC,≤ 0.25
14,TSQC,14.5
15,KAQC,≤ 0.25
16,SHQC,≤ 0.25
17,VLQC,≤ 0.25
18,NSQC,≤ 0.25
19,VVQC,12.7
20,NQQC,≤ 0.25
21,NHQC,≤ 0.25
22,FREL,≤ 0.25
23,PHMW,≤ 0.25
24,YKAD,≤ 0.25

row,Variant,enrichment ratio
1,LFMF,≤ 0.25
2,WKII,≤ 0.25
3,WHFY,≤ 0.25
4,WCRI,≤ 0.25
5,QMHF,13.5
6,QMMI,≤ 0.25
7,QMNG,38.7
8,QMHI,≤ 0.25
9,QMGE,96.1
10,QEGE,≤ 0.25
11,QMWW,≤ 0.25
12,QMTH,≤ 0.25
13,QRNG,≤ 0.25
14,QMGF,6.84
15,QMDS,≤ 0.25
16,QMDH,15
17,DWSK,≤ 0.25
18,GLGH,≤ 0.25
19,IMDI,≤ 0.25
20,QSMQ,≤ 0.25
21,VMGY,≤ 0.25
22,NRNH,≤ 0.25
23,TNKN,≤ 0.25
24,QMWQ,≤ 0.25

row,Variant,enrichment ratio
1,QMNF,36
2,QMNI,9.75
3,QMNL,3.36
4,QENN,3.33
5,QMPM,≤ 0.25
6,QMHM,28.3
7,QRNF,≤ 0.25
8,QMHP,≤ 0.25
9,QMWM,≤ 0.25
10,QMNN,12.1
11,QMHQ,13.4
12,DYPW,≤ 0.25
13,LWVM,≤ 0.25
14,GLWV,≤ 0.25
15,MEAP,≤ 0.25
16,GFED,≤ 0.25
17,ATGH,5.03
18,EKMA,≤ 0.25
19,QMVG,≤ 0.25
20,QMTR,≤ 0.25
21,QMHG,13
22,SENL,≤ 0.25
23,SEQN,21.6
24,SEGM,6.17

row,Variant,enrichment ratio
1,SEYM,19.4
2,SLYM,≤ 0.25
3,SEEN,≤ 0.25
4,ISAH,≤ 0.25
5,GGLK,≤ 0.25
6,HLNC,≤ 0.25
7,DDAI,≤ 0.25
8,QAIL,≤ 0.25
9,FFLL,≤ 0.25
10,MALL,16.2
11,FARL,≤ 0.25
12,FAAN,≤ 0.25
13,MMLL,1.58
14,FALL,16.3
15,ADHN,≤ 0.25
16,ALCG,4.5
17,WHCL,≤ 0.25
18,SADG,≤ 0.25
19,LGIQ,≤ 0.25
20,ANMS,11.6
21,ANQF,1.01
22,ADVV,8.21
23,AIMC,≤ 0.25
24,INMV,24.2

row,Variant,enrichment ratio
1,ANMG,≤ 0.25
2,ADMC,2.74
3,AWVV,≤ 0.25
4,INIV,≤ 0.25
5,INCV,≤ 0.25
6,ANMC,22.9
7,AEVV,14.7
8,HRGK,≤ 0.25
9,GKTM,1.84
10,IPYY,≤ 0.25
11,KKIV,≤ 0.25
12,GAYK,≤ 0.25
13,LLMQ,≤ 0.25
14,HFHH,≤ 0.25
15,ATFM,≤ 0.25
16,TRVV,14.5
17,ANLW,9.25
18,QRVV,≤ 0.25
19,ANMI,26.5
20,ANMR,5.84
21,ANVA,3.53
22,AHVV,≤ 0.25
23,ANLA,5.31
24,AIVV,10

row,Variant,enrichment ratio
1,HRVV,≤ 0.25
2,ANLS,12
3,ANVV,11.6
4,QRFS,≤ 0.25
5,DWEC,≤ 0.25
6,RQRD,≤ 0.25
7,NCDF,≤ 0.25
8,HLKR,≤ 0.25
9,RGHG,≤ 0.25
10,TPEY,≤ 0.25
11,SLIG,≤ 0.25
12,YMIK,≤ 0.25
13,RLMY,≤ 0.25
14,KLYR,≤ 0.25
15,AAVT,2.41
16,ANMW,≤ 0.25
17,ANMD,≤ 0.25
18,TNMC,35.5
19,AKVT,12.6
20,ANMV,19.1
21,MNMC,3.1
22,AKMS,3.84
23,LNMC,7.24
24,ALVT,1.4

row,Variant,enrichment ratio
1,ATMS,6.27
2,AIMS,14.3
3,FEGD,≤ 0.25
4,YPGN,≤ 0.25
5,WAKM,≤ 0.25
6,PMHP,≤ 0.25
7,ALWL,≤ 0.25
8,HRYP,≤ 0.25
9,YHPC,≤ 0.25
10,LYDW,≤ 0.25
11,VILC,0.339
12,DWCS,≤ 0.25
13,ANVT,15
14,ADVT,≤ 0.25
15,ANND,≤ 0.25
16,HFIY,≤ 0.25
17,MIKG,≤ 0.25
18,SCMA,15.7
19,SCHF,≤ 0.25
20,SCMG,25.9
21,SCMV,9.09
22,TYMA,1.56
23,KCMF,≤ 0.25
24,SCIG,3.69

row,Variant,enrichment ratio
1,SCMF,12.3
2,SCMI,27.9
3,SCMW,6.03
4,SIMA,4.54
5,SCVG,5.95
6,WPNL,≤ 0.25
7,ERAD,≤ 0.25
8,SRLT,≤ 0.25
9,KMYN,≤ 0.25
10,IRST,≤ 0.25
11,LAMD,≤ 0.25
12,FSHH,≤ 0.25
13,WVRL,≤ 0.25
14,YRGN,≤ 0.25
15,TIYR,2.57
16,IKRH,≤ 0.25
17,VSMQ,2.71
18,LNAC,≤ 0.25
19,MNAC,27.7
20,GITE,≤ 0.25
21,GNAC,12.5
22,GYAC,≤ 0.25
23,GIAC,11.8
24,TNAC,3.13

row,Variant,enrichment ratio
1,MNFC,≤ 0.25
2,GIYS,≤ 0.25
3,PCAQ,≤ 0.25
4,DTYT,≤ 0.25
5,MFKP,≤ 0.25
6,SQVA,4.56
7,WPDN,≤ 0.25
8,HVPR,≤ 0.25
9,KKRG,≤ 0.25
10,QGVQ,≤ 0.25
11,APCH,≤ 0.25
12,SELI,24.6
13,SEYI,4.33
14,SEWI,3.57
15,KYAS,≤ 0.25
16,SLLI,7.62
17,SLAS,5.06
18,SEAS,26.6
19,SEDT,≤ 0.25
20,KYLT,≤ 0.25
21,SYLI,0.306
22,SELA,12.4
23,SELT,20.5
24,WRRM,≤ 0.25

row,Variant,enrichment ratio
1,YYVL,≤ 0.25
2,IENI,≤ 0.25
3,GVPH,≤ 0.25
4,PCMW,≤ 0.25
5,GSWF,≤ 0.25
6,HSKP,≤ 0.25
7,WEQY,≤ 0.25
8,IRFS,≤ 0.25
9,SQVT,5.85
10,SEVT,16.8
11,SFLY,0.911
12,SELS,20.9
13,SELY,11.4
14,NEVT,≤ 0.25
15,KYLS,≤ 0.25
16,KYLY,≤ 0.25
17,SPLS,≤ 0.25
18,QEVT,≤ 0.25
19,SLVT,0.291
20,MEVT,27.6
